This note sets out measurements from PubChem BioAssay (NCI).

Molecules are shown by their SMILES. This is part of a sample that, as a whole, favours compounds with a hit. Of some 83,000 tested, about 20% had one in any assay.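 How to read the values: 0–100, growth inhibition (40 = 60% inhibited); 0, no net growth; -100 to 0, cell death (-40 = 40% of starting cells died; -100 = all dead).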 Unmarked numbers belong to inactive results. Calls of active or inactive are those of the source. Rule for the calls: active = growth percent below 10; inactive = the rest.

The test system of the experiment is HL-60(TB) leukemia. Kind of experiment: NCI-60 one-dose screen, 48 h (100 = growth as untreated, 0 = no growth, -100 = all killed). Particulars: 10 µM unless noted.
Consider `CC(=O)c1c(Nc2ccc(F)c(F)c2F)[nH]c2c(F)cc(F)cc2c1=O`, for which the growth is -48% (active).
As to `COc1cc2cc(Oc3ccc(NC(=O)c4ccccc4)cc3)c(C)nc2cc1OC`, the growth was 100%.
For the compound `CCC(C)C1NC(=O)c2nc(oc2-c2ccccc2)-c2csc(n2)-c2csc(n2)-c2nc(oc2C)-c2coc(n2)CNC(=O)C(C(C)CC)NC1=O` (stereo not given), the growth is -69.7% (active).
Under `Cc1nc2cccc(NCCCCC(=O)NO)c2c(=O)n1-c1ccccc1` stands 42.8%; under `COc1cc(C(=O)c2c(-c3ccccc3)oc3c(OC)cccc23)cc(OC)c1O`, 3.31% (active).
`COC(=O)c1c(C)nc(C)c2c1C(=O)C(Br)=C(NCCCCO)C2=O`: the growth is 24.1%.
As to `CCOC(=O)c1cc2c(n1Cc1cc(OC)c(OC)c(OC)c1)-c1nc(N)sc1CCC2`, the growth is 13.2%.
Under `CCOS(=O)(=O)c1c(C(C)C)cc(C(C)C)cc1C(C)C` stands 89%; under `COc1ccc(C2CC(c3ccc(OC)c(OC)c3)=NN2C(=O)c2cc(OC)c(OC)c(OC)c2)c(OC)c1` (stereo not given), 84%.
Regarding `Cc1cc(O)c(C(C)C)cc1N=O`, the growth is 66.1%.
Under `Nc1ncnc2c1ncn2C1OC(CO)C2OC21` (stereo not given) stands 114%.
As for `COc1ccc(-c2cncnc2N)cc1OC`, the figure is 95.8%; as for `COc1cc2cc(Oc3ccc(NC(=O)Nc4ccc(F)c(C(F)(F)F)c4)cc3)c(C)nc2cc1OCCN1CCOCC1`, 19.3%.
Under `Nc1ncnc2c1N=C(c1ccc(F)cc1)CC(c1cccc(Nc3ccnc4cc(Cl)ccc34)c1)N2` (stereo not given) stands 83.6%; under `COc1ccc(NC(=O)c2sc3nc(C)c(C(=O)CCc4cccc(OC)c4)cc3c2N)cc1`, 34.6%; under `CCN(CC)c1ccc(/C=C/C2=[N+](C)c3ccccc3C2(C)C)c(C)c1`, -34.7% (active).
For `O=C(Oc1ccccc1)c1ccccc1Cl`, the growth is 76.4%.
As to `O=S(=O)(NCCNc1nccc(-c2c(-c3cccc(F)c3)nc3occn23)n1)c1ccc(Br)cc1`, the growth is 103%.
Take `OCc1cnccc1NCCCOc1ccccc1`: the growth is 89.4%.
As for `O=C1/C(=C/c2ccc(F)cc2)Sc2c(Br)cccc21`, the figure is 103%.
Regarding `C=CCNC(=O)/C(=C/c1cccc([N+](=O)[O-])c1)NC(=O)c1ccccc1`, the growth was 137%.
In the case of `COc1ccc(C/C(C)=C(/c2ccc(OCCCN(C)C)cc2)c2ccc(OC(C)=O)cc2)cc1`, the growth was 70.8%.
On to `Cc1nc2scc(-c3ccccc3)n2c(=O)c1CCO`, for which the growth was 112%.
Consider `CC[n+]1c(C)ccc2cc(C)ccc21`, for which the growth was 87%.
As for `C#CCO[C@H]1CC[C@H](OCC#C)[C@@H]2[C@H]1[C@H]1C[C@@H]3[C@@]4(C)CCC[C@@](C)(C(=O)OC)[C@@H]4CC[C@@]23C=C1C(C)C`, the figure is 78.1%; as for `CC1CC(O)C2C3(C)CCCC2(COC3=O)C12CCC1(CCOC1=O)O2` (stereo not given), 121%.
As for `COc1ccc(-c2cc(Cc3cccs3)c(=O)n(Cn3ccc4ccccc43)n2)cc1`, the figure is 98.4%.
As for `Cc1ccc(NCc2cn(-c3ccc(C(=O)O)cc3)nc2-c2ccc(C(=O)O)cc2)cc1`, the growth was 106%.
As for `O=C(Nc1ccc(Cl)cn1)C1(c2ccccc2)CCCCC1`, the figure is 51.5%.
Under `C=C(C)C(=O)Nc1ccc(NC(C)C)cc1` stands 129%.
Consider `Cc1nnc2nc(N)[nH]n2c1=O`, for which the growth is 99.6%.
Turning to `Nc1nc(N)c2c(n1)NC(c1cccc(Nc3ccnc4cc(C(F)(F)F)ccc34)c1)CC(c1ccc(Cl)cc1)=N2` (stereo not given), the growth was 34.3%.
`COc1ccc(/C(=C\c2ccc3c(c2)OCO3)C(=O)Nc2nc3ccccc3s2)cc1`: the growth is 101%.
Under `CC(C)(C)c1ccc(C(=O)Nc2sc3c(c2C#N)CCC(=O)C3)cc1` stands -1.94% (active); under `N#Cc1c(-c2ccccc2)cc(-c2ccccc2)n(CCCC(=O)O)c1=O`, 103%; under `CNCCNc1nc2ccccc2c2c(=O)c3cccc(OC)c3sc12`, 26.5%.
With `CN(C)CC#Cc1ccc2ncc(C#N)c(Nc3ccc(F)c(Cl)c3)c2c1`, the growth is 26.8%.
As for `Cc1cc(N(CCCNc2ccnc3cc(Cl)ccc23)Cc2ccco2)nc(N2CCN(C)CC2)n1`, the figure is 38%; as for `COc1ccc(/C=C2\COc3ccc(-c4ccccc4)cc3C2=O)c(OC)c1`, 56.9%.
Under `COC(=O)c1cc(-c2ccc(Cl)c(Cl)c2)[nH]c(=O)c1C#N` stands 101%.
